Vaccinia mCherry: inhibitors of vaccinia virus infection (mCherry reporter signal); Potency, µM (doses to about 36.5 µM), for inactives: top-dose activity change, negative = inhibition, actives largely listed as inhibitors; Vaccinia virus mCherry reporter infection, fluorescence; 310,000 tested, 0.63% active; AID 720579; calls by dose curve; tested in A549 cells; further: nearly all actives have a fitted effect of over 35% in size
Giardia FBPA inh: blocks Giardia fructose-bisphosphate aldolase activity; Potency, µM (top dose mostly 59.6 µM), without a hit: top-dose activity, negative = inhibition, usual class: inhibitors; A8B2U2; 290,000 tested, 0.71% active; purified Giardia FBPA; active means well fitted inhibition curve with a large enough effect; inconclusive means small, poorly fitted or top-dose-only effect, or effect the other way; further: nearly all actives have a fitted effect of over 55% in size
Target sequence (A8B2U2 whole entry, looked up): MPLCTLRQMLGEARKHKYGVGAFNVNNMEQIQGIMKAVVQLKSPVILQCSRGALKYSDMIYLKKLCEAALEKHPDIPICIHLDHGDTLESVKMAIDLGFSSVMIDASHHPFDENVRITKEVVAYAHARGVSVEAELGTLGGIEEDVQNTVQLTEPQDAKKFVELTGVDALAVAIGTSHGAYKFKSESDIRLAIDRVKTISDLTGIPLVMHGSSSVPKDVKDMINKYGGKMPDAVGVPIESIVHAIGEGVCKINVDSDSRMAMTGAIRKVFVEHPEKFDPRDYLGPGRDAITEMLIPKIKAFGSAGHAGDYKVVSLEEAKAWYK
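Giardia FBPA (40 nM reagent) was preincubated 10 min at RT with compound (up to 57.5 uM final), then substrate plus GAPDH/TPI/NAD/arsenate coupling system with diaphorase/resazurin was added; resorufin fluorescence (525/598 nm) was read after 20 min.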
FMDV antiviral: blocks foot and mouth disease virus. Potency, µM (titrated, usually from 57.9 µM), for inactives: top-dose activity change, negative = inhibition, hits mostly inhibitors. FMDV antiviral cell-based qHTS. 410,000 tested, 1.2% active; calls by dose curve; tested in HEK293T cells; further: read-out not given here; nearly all actives have a fitted effect of over 45% in size
Vaccinia Venus: inhibitors of vaccinia virus (Venus reporter) | AID 720580 | 330,000 tested, 0.46% active | Vaccinia virus Venus reporter expression, fluorescence | Potency, µM (highest dose often 36.5 µM), for inactives: at the highest dose activity change, negative = inhibition, usual class: inhibitors; calls by dose curve; tested in A549 cells; further: nearly all actives have a fitted effect of over 30% in size
The depositor's hits bear a star; i = inactive; ? = inconclusive; nt = no result shown. Hits are enriched below; roughly 2.2% of the tested compounds scored in any of these assays. On the % scale 0 is the no-effect control and ±100 the full control effect; potency means the concentration at half of the fitted maximal effect.

SMILES	Vaccinia mCherry	Giardia FBPA inh	FMDV antiviral	Vaccinia Venus
O=[N+]([O-])c1ccc(/C=N/NC2=NS(=O)(=O)c3ccccc32)cc1	nt	-8%	21%	nt
COc1ccc2[nH]c3c(N4CCN(Cc5ccc6c(c5)OCO6)CC4)ncnc3c2c1	nt	-1%	?	?
CCN(CC)S(=O)(=O)c1cccc(NC(=O)c2ccc(Br)cc2)c1	?	-6%	25µM*	-25%
COc1ccc(-c2ccc3oc(-c4ccc(OC)cc4)c(-c4ccc(OC)cc4)c3c2)cc1	i	nt	-22%	-4%
Cc1cccc(-c2nnn3c2nc(NCCc2ccc(S(N)(=O)=O)cc2)c2cc(Cl)ccc23)c1	-20%	nt	-21%	-16%
C#CC[N+](C)(C)CCCCCCCC	nt	7%	-22%	nt
CCCN(C)CCCOc1cc2nc(N3CCCN(C)CC3)nc(NC3CCN(C)CC3)c2cc1OC	?	nt	nt	13µM*
Cc1cccc(C)c1NC(=O)CCCSc1nnc(-c2ccc(Cl)cc2)n1-c1ccccc1	13µM*	9%	14µM*	?
CC(=O)Nc1ccc(S(=O)(=O)N2CCN=C2SCc2ccc([N+](=O)[O-])cc2)cc1	-11%	0%	22µM*	-17%
Cc1nc(C)c(-c2ccc(SCC(=O)Nc3ccccc3F)nn2)s1	-7%	nt	-23%	-2%
O=C(CCl)N1CCN(S(=O)(=O)Cc2ccccc2)CC1	nt	nt	28µM*	nt
O=C(Nc1cccc(S(=O)(=O)N2CCOCC2)c1)c1ccc(Cl)c([N+](=O)[O-])c1	i	-5%	40µM*	-9%
Cc1[nH]nc2c1C(C1CC=CCC1)C(C#N)=C(N)O2 (stereo not drawn)	nt	1%	25µM*	-14%
CCOc1ccc(NC(=O)c2nc(S(=O)(=O)Cc3ccccc3F)ncc2Cl)cc1	?	nt	25µM*	?
COCCn1c(C)cc(C(=O)COC(=O)c2cccnc2SC)c1C	-1%	nt	-64%	-13%
CCCOc1ccc(C(=O)Nc2nc(C)c(Cc3ccc4c(c3)OCO4)s2)cc1	?	3%	-19%	10µM*
Cc1cc(C)c(C(=O)/C=C/c2ccc(C(C)C)cc2)c(=O)[nH]1	5µM*	13%	32µM*	?
Cc1nn2c(=O)cc(COC(=O)c3ccc(NC(=O)C4CCCCC4)cc3)nc2s1	-41%	nt	11µM*	?
COCC(=O)Nc1cc(C(=O)N2CCCC(C(N)=O)C2)cc2nc(-c3ccccc3)n(C)c12 (stereo not drawn)	-14%	nt	-6%	-6%
O=C(N/N=C/c1ccccn1)c1ccc(Cl)cc1	3.2µM*	15%	?	-21%
O=C(/C(=C/c1ccncc1)n1ccnc1)c1ccc(Cl)cc1Cl	nt	3%	22µM*	nt
OCCN1CCN(Cc2ccc3c(c2)CN(Cc2cc4ccccc4o2)CCO3)CC1	-12%	nt	4%	2%
CCCn1c(NCc2ccc3c(c2)OCO3)nc2ccccc21	-24%	5%	6%	-11%
NC(=S)N/N=C/c1ccccc1	5.6µM*	?	-9%	?
Cc1ccc(-c2cn3c(n2)sc2cc(C(=O)NCCCN4CCCCC4)ccc23)cc1	11µM*	nt	27%	8.9µM*
SMILES	Vaccinia mCherry	Giardia FBPA inh	FMDV antiviral	Vaccinia Venus
Cc1c(C(=O)NC2CCCCCC2)sc2ncnc(NCC3CCCO3)c12 (stereo not drawn)	-10%	nt	-9%	-9%
COc1cc(CNc2nc(C)c(-c3ccn(CC4CCCN(C)C4)n3)s2)ccc1F (stereo not drawn)	-13%	nt	0%	-6%
CC1Cc2ccccc2N1C(=O)CSc1nnc2c(n1)[nH]c1ccccc12 (stereo not drawn)	nt	3%	14µM*	-5%
COc1ccc(CCNC(=O)C(=O)NCC(c2cccs2)S(=O)(=O)c2ccc(F)cc2)cc1 (stereo not drawn)	-18%	nt	40µM*	-8%
CCCCCCN1C[C@H](n2cc(C3CC3)nn2)[C@@H](O)C[C@@H]1c1ccccc1	?	nt	-26%	11µM*
O=C(C1CCN(c2ncnc3c2nc2n3CCCCC2)CC1)N1CCN(c2ccc(F)cc2)CC1	-10%	10%	32µM*	-29%
COCCN(CCOC)S(=O)(=O)c1ccc(C(=O)Nc2nnc(C3CC3)o2)cc1	-10%	-1%	-21%	-5%
O=C(CCS(=O)(=O)c1ccc(Br)cc1)N1CCN(Cc2ccccc2)CC1	nt	0%	?	?
COc1ccc(Cl)cc1C(=O)Nc1nc2ccccc2[nH]1	i	-12%	11µM*	-20%
Cc1ccc(-c2cc(-c3ccc(C)cc3)[n+](-c3ccccc3)c(-c3ccc(C)cc3)c2)cc1	?	nt	7.1µM*	3.5µM*
CCOc1ccc(C(c2c(O)cc(C)n(Cc3ccco3)c2=O)N2CCN(C)CC2)cc1 (stereo not drawn)	-10%	nt	-16%	-6%
COc1ccc(NC(=O)N(Cc2cc3cc(C)ccc3[nH]c2=O)CC2CCCO2)cc1 (stereo not drawn)	nt	-2%	-21%	nt
CC1C/C(=C/c2ccccn2)C(=O)/C(=C/c2ccccn2)C1 (stereo not drawn)	?	-19%	6.3µM*	?
Cc1ccccc1OCC(O)CN1CCN(CCN2C(=O)c3cccc4cccc(c34)C2=O)CC1 (stereo not drawn)	-14%	-17%	?	-27%
Cc1ccc(NC(=S)N/N=C2\CCCCC2C)cc1 (stereo not drawn)	?	-16%	0%	-15%
Cc1sc2ncnc(N/N=C/c3cccc(O)c3)c2c1C	-5%	-22%	-5%	-23%
Cn1cnc([N+](=O)[O-])c1Oc1ccccc1	28µM*	4%	?	?
Cc1nn(C)cc1C1C(C#N)=C(N)N(c2ccc(F)c([N+](=O)[O-])c2)C2=C1C(=O)CCC2 (stereo not drawn)	10µM*	?	-30%	?
CN(C)c1ccc(C=c2c3ccccc3n3c2cc(-c2ccccc2)[n+]3C)cc1	87%	nt	16µM*	252%
C1CCN2CC3CC(CN4CCCC[C@@H]34)C2C1 (stereo partly drawn)	nt	3%	nt	nt
Cn1c(C(=O)N2CCCC(C(=O)NCc3ccc4c(c3)OCO4)C2)cc2sccc21 (stereo not drawn)	-1%	14%	0%	-23%
COc1cc2c(NC3CCN(C(C)C)CC3)nc(N3CCCN(C)CC3)nc2cc1OCCOCCN(C)C	1.6µM*	nt	nt	1.8µM*
NC(=O)NC(=O)CC1S/C(=N/N=C/c2ccccc2)NC1=O (stereo not drawn)	i	0%	-3%	-12%
CC1CCN(S(=O)(=O)c2cnc(Cl)c(Br)c2)CC1	-15%	2%	-12%	-4%
Clc1ccc(-c2cn3nc4c(nc3n2)CCCC4)cc1	nt	?	11µM*	-10%
Clc1ccc(N=c2ssnc2Cl)nc1	?	0%	-17%	-12%
COc1cccc(CN2CCCC(c3nc(-c4ccncc4)ncc3-c3ccccc3C)C2)c1O (stereo not drawn)	-12%	nt	-12%	5%

Screening results deposited in PubChem BioAssay by National Center for Advancing Translational Sciences (NCATS).
